Sampled rows, rich in hits. Any-hit rate of the full collection: about 3.3%.
NR3A LBD binder = modulates the human NR3A ligand-binding domain. NR3A LBD differential scanning fluorimetry, Tm shift; 0% = protein alone, 100% = glycine-bound protein. Tm shift relative to glycine control, % at 25 µM. hit rate 2.5% among 340,000;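 active = melting temperature shift of at least 10% of the positive control shift, at one fixed dose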
SUMO HTRF inh = SUMOylation inhibition | inhibition, % at 35 µM | hit rate 0.36% among 290,000 | AID 2006 | HTRF SUMOylation assay, SAE1/SAE2 + UBC9, in vitro | P63279; in the data active = inhibition above about 50%, passing the limit was not always enough
UBC13 inh = inhibitors of human UBC13 polyubiquitin chain formation | P61088 | TR-FRET | inhibition, % at 20 µM | hit rate 0.47% among 330,000; in the data active = inhibition above about 45%, passing the limit was not always enough
sPLA2-III inh = Blocks human group III sPLA2 activity | hit rate 0.56% among 370,000 | inhibition, % at 12.2 µM | QFRET BODIPY PC-A2 liposome hydrolysis, fluorescence | Q9NZ20;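 active = inhibition above mean plus 3 SD of compounds lying within the high and low control bounds, cut at about 19% in these data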;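 note: 0% = median of test compound wells and 100% = no enzyme DMSO wells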
Starred values were filed as active, the others as inactive.

Screening COc1ccccc1NC(=O)c1nn(C)cc1Br returned NR3A LBD binder 3, SUMO HTRF inh 9, UBC13 inh 3 and sPLA2-III inh 8.
Screening CCCCNC(=S)N(C)/N=C/c1c(F)c(F)c(F)c(F)c1F returned NR3A LBD binder 20*, SUMO HTRF inh -24, UBC13 inh 5 and sPLA2-III inh 5.
Screening N=C1/C(=C\c2coc3ccccc3c2=O)C(=O)N=C2SC=CN12 returned NR3A LBD binder -3, SUMO HTRF inh 5, UBC13 inh -30 and sPLA2-III inh -22.
For CC(C)NC(=O)[C@]1(C#N)CC(=O)N(C)[C@@H]1c1ccccc1 the results were sPLA2-III inh 5.
Fc1ccc(Nc2nc3ccccc3s2)cc1 was read as NR3A LBD binder 20*, SUMO HTRF inh 3, UBC13 inh 2 and sPLA2-III inh -7.
For Cc1nc2cc(NC(=O)Nc3ccc(Br)cc3)ccc2o1 the results were NR3A LBD binder 34*, SUMO HTRF inh -2, UBC13 inh -2 and sPLA2-III inh -22.
`CCCOc1ccc(C(=O)NNC(=S)NC(=O)c2cc(-c3ccccc3)nc3ccccc23)cc1` gave NR3A LBD binder 18*, SUMO HTRF inh -41, UBC13 inh -27 and sPLA2-III inh 3.
For Cc1c(NC(=O)C2CCCN(S(=O)(=O)c3ccc(C(C)(C)C)cc3)C2)c(=O)n(-c2ccccc2)n1C (configuration not stated) the results were sPLA2-III inh 0.
C[C@@H]1OCN(C)[C@H]2C[C@H]3c4[nH]c5cccc(-c6ccc7c(c6)OCO7)c5c4CCN3C[C@@H]12 was read as sPLA2-III inh -5.
`O=c1oc2ccccc2c2oc3cc(O)c(O)cc3c12` gave NR3A LBD binder 1, SUMO HTRF inh 25, UBC13 inh 14 and sPLA2-III inh 22*.
`C#CCN1C(=O)S/C(=C/c2cc(C)n(CC)c2C)C1=O` gave NR3A LBD binder 33*, SUMO HTRF inh 4, UBC13 inh -2 and sPLA2-III inh 0.
Screening COC(=O)c1c(NC(=O)COC(=O)c2ccc(NC(=O)CC#N)cc2)sc2c1CCCCC2 returned NR3A LBD binder 19*, UBC13 inh -2 and sPLA2-III inh -3.
Clc1ccc(-c2nnc(SCc3cccc4ccccc34)n2-c2ccc(Cl)cc2)cc1 was read as sPLA2-III inh -7.
`Cc1ccc(NC(=O)CC(=O)c2ccc([N+](=O)[O-])cc2)cc1S(=O)(=O)Nc1cccc(Cl)c1` gave NR3A LBD binder 25*, SUMO HTRF inh -5, UBC13 inh -19 and sPLA2-III inh -4.
NC(=O)c1ccsc1NC(=O)COC(=O)Cc1c[nH]c2ccccc12 was read as NR3A LBD binder 26*, UBC13 inh 11 and sPLA2-III inh -34.
`O=C(Nc1cccc(-c2nc3ccccc3s2)c1)c1ccc2c(c1)OCO2` gave NR3A LBD binder 10*, SUMO HTRF inh -24, UBC13 inh 8 and sPLA2-III inh 2.
For COc1ccc(CN2C/C(=C/c3ccccc3)N3C(=O)C[C@@H](c4ccc5ccccc5c4)N=C23)c(OC)c1 the results were sPLA2-III inh -6.
Screening CCCCNC(=O)Nc1ccccn1 returned NR3A LBD binder 12*, SUMO HTRF inh 12, UBC13 inh 3 and sPLA2-III inh 12.
O=C1N(CCCO)CCC12CCC(c1ccccc1)CC2 (configuration not stated) was read as sPLA2-III inh 3.
`CC1(C)CC(=O)C=C(Nc2ccccc2NC(=O)c2cc(F)cc(F)c2)C1` gave sPLA2-III inh 8.
For Cn1nccc1NC(=O)Nc1cccc([N+](=O)[O-])c1 the results were NR3A LBD binder 0, SUMO HTRF inh 49, UBC13 inh 4 and sPLA2-III inh -3.
Screening CC(OC(=O)c1n[nH]c2ccccc12)C(=O)NC1CCCCC1C (configuration not stated) returned NR3A LBD binder -2, UBC13 inh -11 and sPLA2-III inh -4.
For CCCC(=O)Nc1ccc(C(=O)NNC(=S)NC(=O)c2cccs2)cc1 the results were NR3A LBD binder -8, SUMO HTRF inh 4, UBC13 inh 26 and sPLA2-III inh 17.

Compound activity: PubChem, several laboratories
